# CYP2C19 activ: activators of human cytochrome P450 2C19 | 96,000 tested, under 10 active | P33261 | AID 1025 | activation factor at 5 µM | recombinant CYP2C19, luciferin-H EGE luminescence; stronger effect = higher value; 0 = fully inhibited enzyme, 1 = untreated enzyme;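 active means activation factor of at least 2 at 5 µM in the primary screen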;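 further: 0 = wells with 2.5 mM tranylcypromine and 1 = vehicle-only wells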
# Target sequence (P33261 whole entry, looked up): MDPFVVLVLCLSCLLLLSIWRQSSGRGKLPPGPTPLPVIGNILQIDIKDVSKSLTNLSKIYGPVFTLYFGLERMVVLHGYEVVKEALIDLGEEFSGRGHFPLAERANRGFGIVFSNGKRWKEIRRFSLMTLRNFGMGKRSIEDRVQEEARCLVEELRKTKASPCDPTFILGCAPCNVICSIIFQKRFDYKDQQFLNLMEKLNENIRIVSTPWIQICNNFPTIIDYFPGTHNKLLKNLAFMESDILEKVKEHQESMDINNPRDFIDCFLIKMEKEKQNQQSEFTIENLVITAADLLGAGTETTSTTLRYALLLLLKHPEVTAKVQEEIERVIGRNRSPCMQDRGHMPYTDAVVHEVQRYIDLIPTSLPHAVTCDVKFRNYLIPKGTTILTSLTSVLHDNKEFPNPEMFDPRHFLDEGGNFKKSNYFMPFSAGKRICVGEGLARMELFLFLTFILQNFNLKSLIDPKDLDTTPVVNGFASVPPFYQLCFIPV
# MRP-1 activ: activators of MRP-1; H69AR cells + doxorubicin, viability rescue, CellTiter-Glo; viability increase, % at 10 µM; actives 0.61% (n = 140,000);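 active means viability gain under doxorubicin at or above a set limit, the compound median plus 3 SD, cut at about 4.7% in these data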;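 further: MRP-1 overexpressing cells given doxorubicin 25 µM after compound pretreatment; 18-22 h compound pretreatment then 72 h with doxorubicin before readout; 0% = doxorubicin-only wells and 100% = vehicle-treated cells without doxorubicin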
# CYP2C9 activ: activators of human CYP2C9. AID 1024. activation factor at 5 µM. recombinant CYP2C9, luciferin-H conversion, luminescence; stronger effect = higher value; factor 1 = untreated enzyme, 0 = blocked. actives 1.4% (n = 96,000). P11712;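 active means activation factor of 2 or more for CYP2C9 at a 5 µM dose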;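 further: 0 = sulfaphenazole-blocked wells and 1 = vehicle-only wells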
# CYP2C19 inh: inhibitors of human CYP2C19. CYP2C19 Supersomes, luciferin-H EGE luminescence, 30 min. inhibition, % at 5 µM. AID 778. P33261. actives 21% (n = 96,000);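 active means CYP2C19 inhibition above a set limit at 5 µM in the primary screen, cut at about 50% in these data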;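 further: plate controls were negative control wells for no effect and 2.5 mM tranylcypromine positive control for full effect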
# CYP2C9 inh: inhibitors of human CYP2C9. P11712. CYP2C9 Supersomes, luciferin-H conversion, luminescence. inhibition, % at 5 µM. actives 20% (n = 96,000). AID 777;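 active means blocking of liver enzyme CYP2C9 beyond about 50% at 5 µM, limit read from the data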
# MRP resist rev: compounds reversing MRP-mediated drug resistance. actives 0.04% (n = 85,000). H69AR cells + 2 uM doxorubicin, CellTiter-Glo, 72 h. differential viability (reversal), % at 10 µM;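 active means viability drop by adding the cancer drug above about 55%, with treated viability meeting a 40% cutoff, limit read from the data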;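 further: viability without doxorubicin minus viability with 2 µM doxorubicin for each compound; larger differential means the compound sensitizes cells more to doxorubicin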
# An asterisk follows results filed as active; . = not tested or not shown. Sampled rows, rich in hits. Any-hit rate of the full collection: about 21%.
SMILES,CYP2C19 activ,MRP-1 activ,CYP2C9 activ,CYP2C19 inh,CYP2C9 inh,MRP resist rev
CCOc1ccc(S(=O)(=O)Nc2cc(OC)c(OC)cc2C(=O)O)cc1,0.7,0.2,0.3,32.3,72.6*,.
O=C(CSc1nccn1-c1ccc(F)cc1)NCc1ccc2c(c1)OCO2,0.1,-0.7,0.2,91.5*,80.5*,10.5
COc1cc(NC(=O)c2cccc(C)c2)c(Cl)cc1[N+](=O)[O-],.,0.7,.,.,.,.
COc1ccc(Cn2nnnc2C(c2cccs2)N2CCOCC2)cc1 (stereo unspecified),0.1,-1.9,0.4,86.3*,55.9*,-2.1
O=C(OCC(=O)N1CCc2ccccc21)c1cccnc1,0.2,-2.7,0.7,76.7*,33.1,5.3
O=C(Nc1ccc(Cl)cc1)OCCn1nnnc1C(c1ccccc1)N1CCOCC1 (stereo unspecified),0.7,-2.1,0.4,34.7,64.6*,.
Cc1cccc(S(=O)(=O)N(CC(=O)Nc2ccccc2C)Cc2ccco2)c1,0.6,-2.5,0.5,42.7,53.4*,-1.9
CC1(C)CC2CC(C)(CN2S(=O)(=O)c2ccc(C(=O)Nc3ccc(S(=O)(=O)N4CCOCC4)cc3)cc2)C1 (stereo unspecified),.,-2.5,.,.,.,.
O=C(Cc1ccc(Cl)cc1)Nc1ccc(SC(F)F)cc1,.,0.3,.,.,.,.
Cc1nn(C(C)C(=O)N2CCc3ccccc3C2)c(=O)c2cc3occc3n12 (stereo unspecified),0.5,-3.6,1,51.9*,3.6,2.8
CCOC(=O)N1CCC2(CC1)C(C#N)=C(N)OC1=C2C(=O)CC(C)(C)C1,0.8,-1.4,0.5,23.9,54.4*,6.4
O=C(NCCCn1ccnc1)C(Cc1ccccc1)N1C(=O)c2ccccc2C1=O (stereo unspecified),0.4,-2.5,0.4,63.8*,62.2*,13.9
COc1ccc(N2CCN(C(=O)c3ccc(CS(=O)(=O)c4ccc(OC)cc4)o3)CC2)cc1,0.6,-2.0,0.2,42.5,77.7*,-3.7
CCOC(=O)Cc1csc(SCC(=O)Nc2cccc(Cl)c2)n1,0.7,-3.2,0.3,31.8,65.6*,1.8
Cc1nn(CCC(=O)NNC(=S)NCC(C)C)c(C)c1Br,0.4,-3.1,0.1,62.7*,91.1*,.
CC1=CS(=O)(=O)CC1Sc1nc2ccccc2[nH]1 (stereo unspecified),.,0.0,.,.,.,.
O=C(c1nn(Cc2ccccc2)c(=O)c2ccccc12)N1CCN(C/C=C/c2ccccc2)CC1,0.6,-3.3,0.2,40.7,81.9*,-18.1
CC(C)(CS(=O)(=O)[O-])NC(=O)CC[N+](C)(C)CCO,1.1,-0.7,1.1,-12.9,-7.9,-5.4
CCOC(=O)c1sc2ncnc(OC)c2c1C,0.6,-0.4,0.7,41.5,31.6,-8.8
S=c1sc2c(N3CCN(Cc4ccccc4)CC3)ncnc2n1-c1ccccc1,0.6,-3.0,0.4,38.5,59.9*,-7.5
COc1ccccc1N1CCN(C(=O)CN(c2cc(C)cc(C)c2)S(C)(=O)=O)CC1,0.6,-1.9,0.9,35.5,8.4,3.9
COc1ccc(N(CCCN2C(=O)c3cccc4cccc(c34)C2=O)C(=O)c2cccs2)cc1,.,-2.1,.,.,.,.
COc1cc(C2C3C(=O)N(Cc4ccccc4)C(=O)C3ON2c2ccccc2)cc(OC)c1OC (stereo unspecified),0.4,-1.0,0.7,56.9*,25.7,31.8
O=C(CN1CCN(C(=O)c2ccco2)CC1)Nc1ccccc1-c1ccccc1,0.2,-4.2,0.2,75.6*,80.0*,-17.5
COC(=O)c1oc2ccc(Cl)cc2c1-n1cccc1,0.4,0.3,0.3,58.3*,71.7*,12.0
SMILES,CYP2C19 activ,MRP-1 activ,CYP2C9 activ,CYP2C19 inh,CYP2C9 inh,MRP resist rev
COc1cc(C2C(C(=O)c3ccco3)=C(O)C(=O)N2c2cc(C)on2)cc(Br)c1O (stereo unspecified),1,-0.9,0.4,-0.1,59.6*,1.8
COC(=O)c1sc(S(=O)(=O)Nc2ccc(C)cc2)c(C(=O)OC)c1C,.,1.3,.,.,.,.
Cc1cc(C)nc(SCc2nc3ccccc3n2C)n1,0.6,2.0,0.7,43.0,27.2,5.7
CCCCOCCCNC(=O)CC(C)c1ccccc1 (stereo unspecified),.,-1.5,.,.,.,.
O=C(CCCNC(=O)/C(=C/c1ccc(F)cc1)NC(=O)c1ccccc1)OCc1ccccc1,.,-2.1,.,.,.,.
CCOc1cc(/C=C2\N=C(C)OC2=O)cc(Br)c1OCC(=O)OC,1.1,3.4,1.2,-10.4,-16.6,.
Cn1c(Cc2csc(N)n2)nnc1SCC(=O)NCc1ccccc1,0.9,-1.3,1,8.5,2.0,23.8
O=C(NC1(C(F)(F)F)NC(=O)N(C2CCCCC2)C1=O)c1cccs1 (stereo unspecified),0.5,0.6,0.6,47.0,42.8,-8.3
Cc1ccc(CCC(=O)Nc2ccc(S(N)(=O)=O)cc2)o1,1.2,-0.8,1.2,-17.2,-19.3,4.7
Cc1ccccc1OCc1nnc(SCC(=O)Nc2ccc3c(c2)OCO3)n1C,0.2,-3.0,1.6,76.0*,-55.9,-10.9
Cc1ccc(C(=O)CSC2=C(C#N)C(c3ccco3)C3=C(CC(C)(C)CC3=O)N2)cc1 (stereo unspecified),0.1,0.0,0.1,88.4*,87.7*,0.0
CCOC(=O)N1CCN(C(=O)c2ccc3c(=O)n(Cc4ccc(Cl)cc4)c(=S)[nH]c3c2)CC1,0.6,-4.7,0.5,41.0,51.8*,-21.4
Cn1c(=O)n(CCc2ccccc2)c(=O)c2c1nc1n2CCCN1Cc1ccccc1,0.9,-1.8,0.8,11.0,15.1,9.5
C=CCn1c(N)c(C(=O)Nc2ccc(C)cc2)sc1=S,0.9,-0.1,0.9,6.2,8.5,11.1
O=C(NCc1ccc2c(c1)OCO2)c1ccc(CN2CCOCC2)cc1,1,-1.7,0.9,1.9,8.6,-11.2
COc1ccc(/C=N/NC(=O)C(O)(c2ccccc2)c2ccccc2)cc1OC,.,-1.1,.,.,.,.
CCCn1c(CN2CCN(c3cccc(Cl)c3)CC2)nc2c1c(=O)n(C)c(=O)n2C,0.8,0.2,0.6,24.8,42.2,31.5
Cc1cc(NC(=O)C2CCCCC2)n(-c2nc3ccccc3[nH]2)n1,0.7,-2.3,0.3,31.1,70.6*,-22.4
COc1ccccc1C1SCCN1S(=O)(=O)c1cccc(C(F)(F)F)c1 (stereo unspecified),0.7,-3.4,1.6,31.0,-63.4,7.5
O=C(O)CCCN=CC1=C(O)C(C(=O)c2ccccc2)CCC1=O (stereo unspecified),.,2.5,.,.,.,14.9
Cc1ccc(CC(=O)NCc2ccc3c(c2)OCO3)cc1,0.7,-1.3,0.5,33.7,47.6,-3.2
O=C(NCCN1CCN(C(=O)c2cccs2)CC1)c1cccs1,0.9,-0.6,0.6,9.9,43.4,-16.3

# Screens (PubChem BioAssay)
